# Screen size: about 100,000 compounds; about 770 (0.77%) were called active. Cut-off read from the data, not from the text of the source: active = inhibition above about 50%; inactive = the rest. What follows is part of a selection rich in actives, with near analogues and random picks from the rest.
# Molecular target: Gag-Pol polyprotein (Human immunodeficiency virus type 1 group M subtype B (isolate HXB2)) (UniProt P04585)
# Assay: RNase H inhibition, HIV 1 Gag Pol polyprotein, FRET biochemical assay, screening (AID 372)
# Conditions: HIV-1 RT RNase H, FRET RNA/DNA substrate fluorescence; at 10 µM; stronger effect = higher value
row,SMILES,inhibition
1,CCOc1cc(C(=O)Nc2ccc(-c3nc4ccc(C)cc4o3)cc2)cc(OCC)c1OCC,10% (inactive)
2,O=C(N/N=C/c1ccc(Cl)cc1Cl)c1cc(Br)ccc1O,0% (inactive)
3,O=C1/C(=C\c2ccc(O)cc2)SC(=S)N1c1ccc(Cl)cc1,36% (inactive)
4,COc1cc(OC)c(OC)cc1CN1CCN(Cc2ccccn2)CC1,5% (inactive)
5,CC(c1ccccc1)C1CC(=O)N(c2ccccc2)C1=O (configuration not stated),0% (inactive)
6,CN1C(=O)/C(=C\c2ccc(Sc3ccc(Cl)cc3)o2)SC1=S,22% (inactive)
7,O=C(NCCN1CCOCC1)c1cc2nc(-c3ccc(Cl)cc3)cc(C(F)(F)F)n2n1,0% (inactive)
8,COc1ccc(C(=O)CC(C(C)C)C(C=C(C)C)C(=O)c2ccc(OC)cc2)cc1 (configuration not stated),29% (inactive)
9,COc1cc(C=O)ccc1OCCCCOc1cccc(Oc2ccccc2)c1,44% (inactive)
10,CCN1C(=O)/C(=C2\SC(=S)N(c3ccc(Br)cc3)C2=O)c2ccccc21,57% (active)
11,CCOc1cc(CN2CCCCC2)ccc1OC,19% (inactive)
12,Cc1ccc(/C(N)=N/OC(=O)c2ccc(C)cc2Cl)cc1,10% (inactive)
13,O=c1c(-c2ccccc2Cl)c(C(F)(F)F)oc2c(O)c(O)ccc12,41% (inactive)
14,O=[N+]([O-])c1ccc(-c2nnc(-c3ccco3)o2)c(Cl)c1,8% (inactive)
15,COc1ccc(CCNC(=O)COc2ccc(Br)cc2)cc1OC,1% (inactive)
16,Cc1ccc(N(CC(=O)NC2CCCC2)S(=O)(=O)c2ccc(F)cc2)cc1,5% (inactive)
17,COc1ccc(Cl)cc1/C=C1\C(=O)NC(=S)N(c2cccc(Cl)c2Cl)C1=O,8% (inactive)
18,Cc1nnc(C)n1/N=C/c1ccc(Cl)cc1,2% (inactive)
19,CC1=NN(c2nc(-c3ccc(Cl)cc3)cs2)C(=O)/C1=C\c1ccc2c(c1)OCO2,57% (active)
20,COc1cccc(Nc2c([N+](=O)[O-])c(=O)n(-c3ccccc3)c3ccccc23)c1,15% (inactive)
21,CCOC(=O)c1c(NC(=O)c2ccc3c(c2)OCCO3)sc2c1CCCC2,5% (inactive)
22,O=C1NC(=S)N/C1=C\c1ccc(-c2cc([N+](=O)[O-])ccc2Br)o1,50% (active)
23,Cc1ccc(C)n1-c1cccc2cccnc12,67% (active)
24,COc1cc(N2Cc3ccccc3C2)ccc1/C=C1\C(=O)NC(=O)N(Cc2ccco2)C1=O,51% (active)
25,CCCOc1cc(C)cc2oc(=O)c(Cc3ccccc3)c(C)c12,56% (active)
26,Cc1nc2ccccn2c1C(=O)N/N=C\c1ccccc1[N+](=O)[O-],9% (inactive)

row,SMILES,inhibition
1,O=C1C(=O)N(c2nccs2)C(c2ccccc2F)/C1=C(/O)c1ccc(Cl)cc1 (configuration not stated),21% (inactive)
2,Cc1ccc(C)n1-c1ccc(CC(=O)O)cc1,47% (inactive)
3,COc1ccc(-c2cc(-c3ccc(OC)cc3)c(C#N)c(SCC(=O)c3ccc(C)cc3)n2)cc1,17% (inactive)
4,COc1cc(/C=C2\SC(=S)NC2=O)ccc1OCCOc1ccccc1Cl,51% (active)
5,O=C(Nc1cccc2ccccc12)c1ccccc1[N+](=O)[O-],5% (inactive)
6,COC(=O)Cn1cc(/C=C2\C(=O)NC(=S)N(c3cccc(Cl)c3)C2=O)c2ccccc21,4% (inactive)
7,O=C1NC(=S)NC(=O)C1=Cc1cccc(OC(=O)c2ccc(Cl)cc2)c1,30% (inactive)
8,O=C(Nc1ccc(Cl)cc1)c1cccc(N2C(=O)c3cccnc3C2=O)c1,0% (inactive)
9,COC(=O)c1cc(NC(=O)c2ccc(-c3ccccc3[N+](=O)[O-])o2)cc(C(=O)OC)c1,45% (inactive)
10,O=C1/C(=C\c2ccc(O)cc2)SC(=S)N1Cc1ccccc1,46% (inactive)
11,CC1CCN(Cc2c(O)ccc3c(=O)c(-c4ccc(Cl)cc4)coc23)CC1,0% (inactive)
12,Cc1ccc(/C(O)=C/c2nc3ccc([N+](=O)[O-])cc3oc2=O)o1,10% (inactive)
13,O=C(N/N=C/c1ccccc1OC(=O)c1sc2ccccc2c1Cl)c1ccc([N+](=O)[O-])cc1,6% (inactive)
14,CCOC(=O)C1=NN(c2ccccc2)C(=O)/C1=C\c1ccc(F)cc1,0% (inactive)
15,COc1ccc(OS(=O)(=O)c2cc(Cl)c(Cl)cc2Cl)cc1,31% (inactive)
16,Cc1cc2nn(-c3ccccc3)nc2cc1N,50% (active)
17,COC(=O)c1cc(NC(=S)NC(=O)c2ccc(C)cc2)cc(C(=O)OC)c1,54% (active)
18,Cc1cc(NS(=O)(=O)c2ccc(NC(=O)c3cc(Cl)cc(Cl)c3)cc2)no1,0% (inactive)
19,O=C(Nc1cccc(Cl)c1)Nc1nc2ccc(Br)cc2s1,35% (inactive)
20,COc1ccc(OCCOc2cccc(/C=C3\SC(=S)NC3=O)c2)cc1,18% (inactive)
21,COc1ccccc1OCCOC(=O)Nc1ccc(Cl)c(Cl)c1,10% (inactive)
22,O=C1NC(=O)N(Cc2ccco2)C(=O)/C1=C\c1ccc(-c2ccc(Cl)cc2Cl)o1,58% (active)
23,Cc1ccc([N+](=O)[O-])cc1NC(=O)c1cccc2c1C(=O)c1ccccc1-2,0% (inactive)
24,CCOC(=O)c1ccc(N2NC(=O)/C(=C/c3ccccc3O)C2=O)cc1,14% (inactive)
25,COc1ccc(CNC(=O)C(=O)NCc2ccc(Cl)cc2)cc1,15% (inactive)
26,COC(=O)c1cccc(NC(=O)CC(=O)c2ccccc2)c1,0% (inactive)

# Reference: PubChem BioAssay AID372 (MTDP, 2006)
